About 190 (0.13%) of roughly 150,000 compounds were called active. A call without a number means that no potency is given here. Not shown: some 2% with an inconclusive outcome. Calls follow the shape of the dose curve; as a rule, active = well fitted inhibition curve with a large enough effect; inconclusive = small, poorly fitted or top-dose-only effect; inactive = flat fitted curve, though single readings scatter. Only a selection was taken, and actives are over-represented in it overall.
These compounds were tested against Polyunsaturated fatty acid lipoxygenase ALOX12 (Homo sapiens) (UniProt P18054) (assay: qHTS Assay for Inhibitors of 12-hLO (12-human lipoxygenase)). Conditions: purified 12-hLO, xylenol orange hydroperoxide absorbance; series mostly up to 57.1 µM.
Polyunsaturated fatty acid lipoxygenase ALOX12 (Homo sapiens), sequence (P18054 whole entry, looked up): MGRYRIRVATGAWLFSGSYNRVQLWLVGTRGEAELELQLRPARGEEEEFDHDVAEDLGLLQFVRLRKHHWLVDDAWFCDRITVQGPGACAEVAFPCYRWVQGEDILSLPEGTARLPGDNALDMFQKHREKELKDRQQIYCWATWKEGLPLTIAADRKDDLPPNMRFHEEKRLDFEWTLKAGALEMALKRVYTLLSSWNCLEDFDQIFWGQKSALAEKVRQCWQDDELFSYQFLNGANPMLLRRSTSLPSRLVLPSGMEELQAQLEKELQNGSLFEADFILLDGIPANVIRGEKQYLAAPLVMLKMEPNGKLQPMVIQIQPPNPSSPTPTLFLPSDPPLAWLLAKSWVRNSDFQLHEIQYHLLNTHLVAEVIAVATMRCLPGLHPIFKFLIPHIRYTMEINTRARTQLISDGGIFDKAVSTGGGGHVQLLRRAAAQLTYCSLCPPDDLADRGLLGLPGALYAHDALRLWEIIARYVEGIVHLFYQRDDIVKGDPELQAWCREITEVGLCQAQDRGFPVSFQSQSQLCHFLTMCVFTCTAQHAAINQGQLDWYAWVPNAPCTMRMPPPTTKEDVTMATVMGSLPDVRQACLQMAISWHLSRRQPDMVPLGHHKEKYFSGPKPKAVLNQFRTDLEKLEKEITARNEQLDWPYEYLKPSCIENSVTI
From the text: Assay Provider: Holman, T.R., University of California, Santa Cruz Screening Center PI: Austin, C.P. Screening Center: NIH Chemical Genomics Center [NCGC] Human lipoxygenase 12hLO is a member of the closely related lipoxygenase family of enzymes which catalyze the site-specific oxidation of arachidonic acid to various hormone precursor molecules and as such is a candidate for drug development in a variety of disease areas, such as cancer and inflammation. Inhibition of 12hLO activity was screened by utilizing arachidonic acid as a substrate. The extent of hydroperoxide product formation was measured by a secondary chromogenic reaction in which xylenol orange (XO, Sigma-Aldrich, cat. number 39,818-7) reacts with the ferric ions produced from the reaction between the hydroperoxide and ferrous ions. The Fe(III)-XO complex is characterized with red-shifted absorbance at 560 nm. A purified preparation of human 12hLO was supplied by Professor Ted Holman, University of California, Santa Cruz.
Assay Protocol: Buffer: 25 mM Hepes pH 7.0, 0.01% Triton X-100. Reagents/Controls: Buffer in columns 3 and 4 as negative control (no enzyme). Substrate solution: 40 uM arachidonic acid (Sigma-Aldrich, St. Louis, MO) final concentration dispensed throughout the plate. Enzyme: 150 nM 12hLO final concentration in columns 1, 2, 5-48. Column 1 is neutral (100% activity). Column 2 contained pin-transferred titration of NDGA (nordihidroguaiaretic acid, Sigma-Aldrich, N 5023, top concentration 20 mM in DMSO, then 1:3 dilution in duplicate). (Dilution factor: 23 nL into 4 uL.) Chromogenic detection reagent (divalent iron/xylenol orange, Fe-XO): 200 uM xylenol orange plus 300 uM ferrous ammonium sulfate prepared freshly in 50 mM sulfuric acid. Assay Steps: Three uL of enzyme were dispensed to 1536-well Greiner black clear bottom plates. Compounds and controls (23 nL) were transferred via Kalypsys PinTool. The plates were incubated for 15 min at room temperature, and then 1 uL of substrate solution was added to start the reaction. After room temperature incubation for 30 minutes, 4 uL of Fe-XO solution was added to each well and the plates were incubated for 30 min. The absorbance at 405 and 573 nm were measured using ViewLux (Perkin-Elmer) High-throughput CCD imager and absorbance protocol settings. The 573-to-405 absorbance ratio was used to compute reaction progress.
Also: nearly all actives have a fitted effect of over 55% in size.
Potency is read from the fitted curve at half-maximal effect.

Row | Structure (SMILES) | activity change, negative = inhibition | Potency
1 | Cc1ccccc1C(CC(=O)c1cccs1)C(C#N)C#N (stereo unspecified) | inactive | –
2 | O=C1OCCN1C(=O)[C@H]1[C@H](c2ccc(Cl)cc2)C(c2cccc(Cl)c2)=NN1c1ccc(Br)cc1 | -6.33% [at 0.00818 µM] (inactive) | –
3 | CCOC(=O)C1=C(C)c2ccccc2OC1(C)C(=O)OCC (stereo unspecified) | -0.153% [at 0.00818 µM] (inactive) | –
4 | COc1ccc(C2NC(=S)NC3=C2CCc2ccccc23)cc1OC (stereo unspecified) | inactive | –
5 | COc1ccc(/C=C/C(=O)OCC(=O)Nc2cccc(Oc3ccccc3)c2)c(OC)c1 | inactive | –
6 | O=C(CSC1CC(=O)N(CCc2ccccc2)C1=O)Nc1ccc(Cl)cc1 (stereo unspecified) | inactive | –
7 | O=C(Cn1nc(CNc2ccc(Cl)cc2)[n+]2c1CCCCC2)c1ccc(Cl)cc1 | inactive | –
8 | CCCC(=O)Nc1ccc(C(=O)N/N=C/c2ccc[nH]2)cc1 | inactive | –
9 | CC[C@@]12C=C(/C=C/c3ccccc3)[C@](CC)(C1)[C@H](c1ccccc1)CC2=O | inactive | –
10 | Cn1cccc1/C=N/NC(=O)c1ccc(OC(F)(F)C(F)F)cc1 | inactive | –
11 | COc1ccc(C2CC(=O)Oc3ccc(C(C)(C)C)cc32)cc1 (stereo unspecified) | -4.97% [at 0.00818 µM] (inactive) | –
12 | Cc1nn(-c2ccccc2)c(C)c1/C=N/NC(=O)CSc1nc2ccccc2c(=O)n1-c1ccccc1 | inactive | –
13 | O=C(CSc1ccccc1)Nc1nnc(/C=C/c2ccccc2)s1 | inactive | –
14 | CN(C(=O)CSc1nnc(-c2n[nH]c3ccccc23)o1)c1ccccc1 | inactive | –
15 | COc1ccc2c(-c3ccccc3)cc(SCC(=O)N(C)C3CCS(=O)(=O)C3)nc2c1 (stereo unspecified) | inactive | –
16 | Cc1cc2oc(=O)cc(-c3ccccc3)c2c(C)c1-c1ccc(OC(F)(F)F)cc1 | -2.23% [at 0.00818 µM] (inactive) | –
17 | Cc1nc2ccccc2c(=O)n1CCCn1ccnc1 | inactive | –
18 | Cc1ccnc(-n2sc3ccccc3c2=O)n1 | – | 12.6 µM (active)
19 | O=[N+]([O-])c1ccc(NCCCO)c(C(F)(F)F)c1 | inactive | –
20 | CCOc1ccc(-c2n[nH]c(=S)n2/N=C/c2cc3c(cc2[N+](=O)[O-])OCO3)cc1 | inactive | –
21 | CCCCC(CC(C)O)c1n[nH]c(=S)n1-c1ccccc1 (stereo unspecified) | inactive | –
22 | CCc1nnc(NC(=O)CCN(c2ccc(C)cc2)S(=O)(=O)c2ccccc2)s1 | inactive | –

Row | Structure (SMILES) | activity change, negative = inhibition | Potency
23 | CCCCc1cc2c(s1)CCCC/C2=N/O | inactive | –
24 | COc1cccc(CC(=O)N2CCc3nc(COc4ccccc4)c4c(c3C2)CO[C@@H](C)C4)c1 | -2.68% [at 11.4 µM] (inactive) | –
25 | C/C(=C\c1ccccc1)C1NC(=O)c2c(sc3c2CCCC3)N1 (stereo unspecified) | inactive | –
26 | COc1ccc(-c2nc3c(c4c2C[C@H](c2ccccc2)OC4)CN(C(=O)c2ccco2)CC3)c(C)c1 | 3.56% [at 11.4 µM] (inactive) | –
27 | N=C1/C(=C/c2cccn2-c2cccc([N+](=O)[O-])c2)C(=O)N=C2SC=CN12 | inactive | –
28 | COc1cc(-c2cc(C(=O)OCC(=O)Nc3ccc4c(c3)OCO4)c3ccccc3n2)cc(OC)c1OC | inactive | –
29 | COc1cc2c(cc1NC(=O)COC(=O)/C=C/c1ccccc1)oc1ccccc12 | inactive | –
30 | C=CCN1c2ccccc2[C@]23C[C@@H](C(=O)OC)N(S(=O)(=O)c4ccc([N+](=O)[O-])cc4)C2=NC(C(=O)OC)=C(C(=O)OC)[C@H]13 | -1.48% [at 11.4 µM] (inactive) | –
31 | Cc1ccc(C(=O)COC(=O)CCN2C(=O)C3C4CC(C(Br)C4Br)C3C2=O)cc1 (stereo unspecified) | inactive | –
32 | O=C(/C=C/c1ccc([N+](=O)[O-])cc1)NCCSCc1ccco1 | inactive | –
33 | COc1cc(OC)c2c(-c3cccc(-c4cccc(N)c4)c3)cc(=O)oc2c1 | -1.39% [at 0.00818 µM] (inactive) | –
34 | CNC(=O)NC(=O)C(OC(=O)c1cccc(S(=O)(=O)N2CCCCC2)c1)c1ccccc1 (stereo unspecified) | inactive | –
35 | C=CCNC(=S)N/N=C/c1ccc(OCc2ccccc2)cc1 | inactive | –
36 | COC(=O)C1=NNC2(c3ccc(C)cc3)C(=O)N(c3cccc(C)c3C)C(=O)C12 (stereo unspecified) | inactive | –
37 | O=C1OCCN1C(=O)[C@H]1[C@H](c2ccccc2)C(c2ccc(F)cc2)=NN1c1ccccc1 | -8.19% [at 0.00818 µM] (inactive) | –
38 | CC1=C(C(=O)Nc2cc(C)ccn2)C(c2cnn(C)c2)C2=C(CC(c3ccccc3)CC2=O)N1 (stereo unspecified) | inactive | –
39 | COc1ccccc1OCC(=O)OCn1c(SC)nnc(C)c1=O | inactive | –
40 | CCc1nnc(NC(=O)/C=C/c2ccc(C)o2)s1 | inactive | –
41 | O=C(CN1CCN(c2ccc(O)cc2)CC1)NC1CCCc2ccccc21 (stereo unspecified) | inactive | –
42 | COc1ccc(CCNc2cc(C)nc3c(-c4ccc(Cl)cc4)c(C)nn23)cc1OC | inactive | –
43 | COc1cccc(NC(=S)NCCCN2CCOCC2)c1 | inactive | –
44 | CC(=O)CCC(=O)c1ccc2ccccc2c1 | inactive | –

Row | Structure (SMILES) | activity change, negative = inhibition | Potency
45 | COc1ccc(Br)cc1C(=O)NC(=S)Nc1cc(-c2nc3ccccc3[nH]2)ccc1C | inactive | –
46 | O=C(COC(=O)c1c2c(nc3ccccc13)/C(=C\c1cccs1)CCC2)Nc1ccccc1Cl | inactive | –
47 | CCn1c(=O)cc(SCC(=O)NCCC2=CCCCC2)c2ccccc21 | inactive | –
48 | CCOC(=O)C1=C(C(=O)OCC)C(C(=O)OCC)N(S(=O)(=O)C(F)(F)F)c2ccccc21 (stereo unspecified) | -4.37% [at 0.00818 µM] (inactive) | –
49 | CC1(OC(=O)c2ccc(Cl)nc2)C(=O)Cc2cc(-c3ccsc3)ncc2C1=O (stereo unspecified) | -0.498% [at 11.4 µM] (inactive) | –
50 | COC(=O)C1(C(C)=O)CC2=CC[C@H]3C(=O)N(c4ccccc4)C(=O)[C@H]3[C@@H]2Cc2ccccc2[C@@H]1C[N+](=O)[O-] (stereo partly specified) | inactive | –
51 | CC(=O)c1c(C)[nH]c(C(=O)COC(=O)c2cccc(S(=O)(=O)N(C)c3ccccc3)c2)c1C | inactive | –
52 | COCCNC(=O)c1ccc(N2CCC3(CC2)OCCO3)c([N+](=O)[O-])c1 | inactive | –
53 | CCOC(=O)c1c(NC(=O)C(C)Sc2c[nH]c3ccccc23)sc2c1CCC2 (stereo unspecified) | inactive | –
54 | COc1ccc(-c2nc(-c3ccccc3)oc2Nc2ccc3ccccc3c2)cc1 | inactive | –
55 | COc1ccc(-c2nc3c(c4c2C[C@H](c2ccccc2)OC4)CN(C(=O)C2CC2)CC3)c(C)c1 | -3.7% [at 11.4 µM] (inactive) | –
56 | N#C/C(=C/c1ccc(N2CCCCC2)o1)C(=O)NCCc1c[nH]c2ccccc12 | inactive | –
57 | COC(=O)N1C(/C=C/C=C/c2ccc(OC)cc2)=Cc2ccccc2C1CC(C)=O (stereo unspecified) | 1.56% [at 11.4 µM] (inactive) | –
58 | NS(=O)(=O)c1ccc(CNC(=O)c2ccc(Cl)cc2[N+](=O)[O-])cc1 | inactive | –
59 | Cc1[nH]n(-c2ccccc2)c(=O)c1/C=N/NC(=O)c1ccoc1C | inactive | –
60 | CCOc1ccc2nc(C(=O)N3CCCC(C)C3)sc2c1 (stereo unspecified) | inactive | –
61 | C/C(CC(=O)NC(C)(C)C)=N\NC(=O)c1ccco1 | inactive | –
62 | C=C1c2cccc(OC)c2O[C@H](C(=O)OCC)[C@@H]1CCCCCC | -4.96% [at 0.00818 µM] (inactive) | –
63 | O=C(Nc1ccc(N2C(=O)c3cccc4cccc(c34)C2=O)cc1)c1ccc(N2CCCCC2)c([N+](=O)[O-])c1 | inactive | –
64 | COC(=O)C1=C(C(=O)OC)[C@@H]2N(C)c3ccccc3[C@@]23C[C@@H](C(=O)OC)N(S(=O)(=O)c2ccc(Br)cc2)C3=N1 | 2.4% [at 11.4 µM] (inactive) | –
65 | O=C(COC(=O)[C@H](Cc1ccccc1)NC(=O)c1cccs1)Nc1cc(F)ccc1F | inactive | –
66 | Cc1ccc(NC(=O)Cn2nc(C)c3ccccc3c2=O)c(C)c1 | inactive | –
